Experimental data reported in PubChem BioAssay.
Where “and” joins values, the source holds several entries; their conditions need not be identical. Identical values can stand only once. Calls of active or inactive are those of the source.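 How the source made its calls, unless noted: active means inhibition above the screen-wide mean plus 3 SD, about 51%; inactive means the rest.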

Columns and labels:
[1] = yeast AGP1-GFP fluorescence change, single-dose – cell-based, flow cytometry, S. cerevisiae, cherry picks, confirmation (AID 2273;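 active means GFP response above 150% of the DMSO level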;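 further: median GFP channel fluorescence over the whole cell population gate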); conditions: S. cerevisiae AGP1-GFP strain, 3 h, at 10 µM
[2] = target: Integrin beta-1 (Homo sapiens) + Integrin alpha-4 (Homo sapiens) (UniProt P13612+P05556); test: alpha4beta1 integrin LIBS antibody binding reduction – U937 cells, HUTS-21 mAb, flow cytometry, validation set, VLA-4 allosteric modulator project, pilot screen (AID 2674;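 active means inhibition above 50%, about 3 SD of the validation set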;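 further: antibody binding induced by the VLA-4 ligand LDV present at three times its Kd; 0% = LDV ligand with antibody and no compound and 100% = antibody without LDV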); conditions: HUTS-21 LIBS mAb binding, at 6.7 µM, hits give high values, binding induced by LDV ligand
[3] = calorie-restriction mimetic ROS inhibitors, yeast – validation compound set, pilot screen (AID 2706;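 active means superoxide response below 65% of plate, a cut near 3 SD across the whole screen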;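 further: yeast exposed to compound for one week at 30 degrees C before staining; 100% = mean of all compound wells on the same plate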); conditions: S. cerevisiae aging, superoxide DHE fluorescence; at 10 µM; hits give low values
[4] = target: Beta-adrenergic receptor kinase 1 (Homo sapiens) (UniProt P25098); test: GRK2 binders displacing RNA aptamer, biochemical, validation, human GRK2, bead flow cytometry (AID 488806;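 active means aptamer binding inhibition above 30%, about 3 SD of noise from non-fluorescent compounds; inactive means inhibition at or below 30%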); conditions: bead-bound GRK2, FAM-aptamer displacement, at 10 µM, hits give high values
[5] = target: Beta-2 adrenergic receptor (Homo sapiens) (UniProt P07550); test: agonist-induced loss of surface beta2AR – cell-based, FAP fluorogen, flow cytometry, validation set, pilot screen (AID 504459;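 active means percent response above 42, roughly 3 SD of non-fluorescent test compounds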;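 further: agonist-driven loss of surface beta2AR via internalization measured by FAP dye flow cytometry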); conditions: Am2.2-beta2AR cells, at 10 µM, hits give high values
[6] = target: AP-2 complex subunit beta (Homo sapiens) (UniProt P63010); test: beta-arrestin/AP2 interaction blockers – biochemical, validation set, GST-AP2 beads, flow cytometry, pilot screen (AID 504541;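 active means inhibition above 54%, about 3 SD of non-fluorescent compounds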;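 further: AP2 carries R879A mutation and is captured from E. coli lysate; bead-bound FITC arrestin peptide fluorescence measuring arrestin peptide binding to AP2; 0% = DMSO wells and 100% = excess unlabeled arrestin peptide control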); conditions: FITC arrestin peptide, at 10 µM, hits give high values, AP2 beta2 appendage fragment, R879A mutant
[7] = cytosolic pH regulators acting via V-ATPase – S. cerevisiae, pHLuorin, HTS validation (AID 504600; in the data active means response above about 15%;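 further: plate controls were DMSO for no effect and reference compound for full effect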); conditions: V-ATPase proton transport, at 10 µM, hits give high values
[8] = test system: anti-desmoglein-3 scFv antibody binding to human DSG3; test: blockers of pathogenic pemphigus antibody–desmoglein-3 binding – biochemical, validation compound set, bead-based, flow cytometry, pilot screen (AID 588368;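 active means binding below the plate cutoff, the plate median minus 3 SD, with a reading above zero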;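 further: signal is the median channel fluorescence of bead-bound GFP antibody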); conditions: Protein G beads, DSG3-Fc, scFv-GFP binding, at 10 µM, hits give low values
[9] = Nile Red efflux blockade in pump-expressing yeast – validation compound set, multiplex, phenotypic, pilot screen (AID 588506;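 active means efflux inhibition above 0.42, the validation set average plus 4 SD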;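 further: Nile Red retained in cells so higher fluorescence means more efflux inhibition; 0 = negative control wells and 1 = enniatin B 25 µM full block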); conditions: S. cerevisiae pump-expressing triplex, Nile Red efflux flow cytometry; at 10 µM; hits give high values; the pumps come from Candida albicans
[10] = target: ATP-binding cassette sub-family B member 6 (Homo sapiens) (UniProt Q9NP58); test: blockers of ABCB6-driven porphyrin uptake – K562-ABCB6 cells, flow cytometry, validation set, pilot screen (AID 588550); conditions: K562-ABCB6 porphyrin accumulation, 1 h, at 10 µM, hits give high values;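 further: 0% = DMSO wells and 100% = benzethonium chloride 70 µM positive control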
[11] = AML differentiation inducers, ER-HoxA9 marrow cells – cell-based, GFP/MAC1 double positive, flow cytometry, validation set, primary screen (AID 588685;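 active means differentiation response of at least 50%, scaled between solvent and reference control, from cells with both markers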;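 further: compound exposure lasts four days before antibody staining and flow analysis; 0% = DMSO wells and 100% = 5 µM fulvestrant positive control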); conditions: hits give high values, normalized: vehicle 0, fulvestrant 100

Chain of Beta-adrenergic receptor kinase 1 (Homo sapiens) (P25098 whole entry, looked up): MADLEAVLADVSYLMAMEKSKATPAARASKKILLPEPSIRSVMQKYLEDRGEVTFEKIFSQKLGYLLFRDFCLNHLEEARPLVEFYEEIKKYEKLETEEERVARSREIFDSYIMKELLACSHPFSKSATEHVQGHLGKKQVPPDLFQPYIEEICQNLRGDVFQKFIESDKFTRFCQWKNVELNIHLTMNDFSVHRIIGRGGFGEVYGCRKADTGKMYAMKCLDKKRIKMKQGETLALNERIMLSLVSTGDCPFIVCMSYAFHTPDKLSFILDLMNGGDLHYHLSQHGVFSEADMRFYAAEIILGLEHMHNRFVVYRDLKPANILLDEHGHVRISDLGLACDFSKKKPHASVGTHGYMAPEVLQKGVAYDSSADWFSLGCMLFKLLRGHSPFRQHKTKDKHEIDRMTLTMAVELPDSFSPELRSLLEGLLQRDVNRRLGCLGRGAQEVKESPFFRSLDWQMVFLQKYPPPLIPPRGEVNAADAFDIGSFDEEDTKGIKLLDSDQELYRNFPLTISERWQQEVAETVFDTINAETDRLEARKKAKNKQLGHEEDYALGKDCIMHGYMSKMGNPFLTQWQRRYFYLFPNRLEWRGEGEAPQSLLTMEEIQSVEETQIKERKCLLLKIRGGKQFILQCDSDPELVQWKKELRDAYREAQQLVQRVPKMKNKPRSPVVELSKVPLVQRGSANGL
Chain of Beta-2 adrenergic receptor (Homo sapiens) (P07550 whole entry, looked up): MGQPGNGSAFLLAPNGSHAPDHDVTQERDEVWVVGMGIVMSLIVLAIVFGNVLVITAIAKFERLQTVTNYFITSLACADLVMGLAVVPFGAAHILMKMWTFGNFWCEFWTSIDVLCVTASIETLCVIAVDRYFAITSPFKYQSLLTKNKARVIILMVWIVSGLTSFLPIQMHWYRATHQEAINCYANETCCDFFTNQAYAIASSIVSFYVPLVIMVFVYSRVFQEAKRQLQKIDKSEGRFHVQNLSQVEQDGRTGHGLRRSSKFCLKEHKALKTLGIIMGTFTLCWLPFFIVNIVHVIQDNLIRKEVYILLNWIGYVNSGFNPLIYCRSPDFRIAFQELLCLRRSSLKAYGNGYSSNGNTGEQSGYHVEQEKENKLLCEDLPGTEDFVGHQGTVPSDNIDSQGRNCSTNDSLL
Chain of AP-2 complex subunit beta (Homo sapiens) (P63010 whole entry, looked up, the tested form may be a part, one chain of several): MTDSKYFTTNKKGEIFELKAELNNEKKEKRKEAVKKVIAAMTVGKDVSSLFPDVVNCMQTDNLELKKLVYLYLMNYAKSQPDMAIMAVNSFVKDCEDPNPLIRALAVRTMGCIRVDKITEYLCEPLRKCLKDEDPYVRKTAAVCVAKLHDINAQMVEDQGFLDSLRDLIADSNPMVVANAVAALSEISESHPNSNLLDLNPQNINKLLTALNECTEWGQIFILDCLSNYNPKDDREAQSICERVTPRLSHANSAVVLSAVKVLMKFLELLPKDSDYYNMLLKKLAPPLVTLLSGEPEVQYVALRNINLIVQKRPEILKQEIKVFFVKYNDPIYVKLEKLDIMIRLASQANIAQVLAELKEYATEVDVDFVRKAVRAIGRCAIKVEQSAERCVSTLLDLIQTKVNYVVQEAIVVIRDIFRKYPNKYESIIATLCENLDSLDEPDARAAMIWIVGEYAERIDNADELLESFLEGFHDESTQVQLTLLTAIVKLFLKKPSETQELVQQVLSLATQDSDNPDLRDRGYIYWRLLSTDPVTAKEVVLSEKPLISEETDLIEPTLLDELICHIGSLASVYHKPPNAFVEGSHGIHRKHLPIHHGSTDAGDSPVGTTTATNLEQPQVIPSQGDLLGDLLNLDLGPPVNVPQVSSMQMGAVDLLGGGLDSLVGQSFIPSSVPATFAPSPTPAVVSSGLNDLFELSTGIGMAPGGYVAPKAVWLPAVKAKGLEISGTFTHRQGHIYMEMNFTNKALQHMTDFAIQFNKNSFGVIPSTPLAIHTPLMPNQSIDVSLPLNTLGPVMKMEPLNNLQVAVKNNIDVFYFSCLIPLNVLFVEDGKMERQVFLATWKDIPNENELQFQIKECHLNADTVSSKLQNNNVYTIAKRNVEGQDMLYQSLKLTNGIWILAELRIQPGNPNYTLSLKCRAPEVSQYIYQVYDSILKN
Chain of Integrin beta-1 (Homo sapiens) + Integrin alpha-4 (Homo sapiens) (P05556 whole entry, looked up): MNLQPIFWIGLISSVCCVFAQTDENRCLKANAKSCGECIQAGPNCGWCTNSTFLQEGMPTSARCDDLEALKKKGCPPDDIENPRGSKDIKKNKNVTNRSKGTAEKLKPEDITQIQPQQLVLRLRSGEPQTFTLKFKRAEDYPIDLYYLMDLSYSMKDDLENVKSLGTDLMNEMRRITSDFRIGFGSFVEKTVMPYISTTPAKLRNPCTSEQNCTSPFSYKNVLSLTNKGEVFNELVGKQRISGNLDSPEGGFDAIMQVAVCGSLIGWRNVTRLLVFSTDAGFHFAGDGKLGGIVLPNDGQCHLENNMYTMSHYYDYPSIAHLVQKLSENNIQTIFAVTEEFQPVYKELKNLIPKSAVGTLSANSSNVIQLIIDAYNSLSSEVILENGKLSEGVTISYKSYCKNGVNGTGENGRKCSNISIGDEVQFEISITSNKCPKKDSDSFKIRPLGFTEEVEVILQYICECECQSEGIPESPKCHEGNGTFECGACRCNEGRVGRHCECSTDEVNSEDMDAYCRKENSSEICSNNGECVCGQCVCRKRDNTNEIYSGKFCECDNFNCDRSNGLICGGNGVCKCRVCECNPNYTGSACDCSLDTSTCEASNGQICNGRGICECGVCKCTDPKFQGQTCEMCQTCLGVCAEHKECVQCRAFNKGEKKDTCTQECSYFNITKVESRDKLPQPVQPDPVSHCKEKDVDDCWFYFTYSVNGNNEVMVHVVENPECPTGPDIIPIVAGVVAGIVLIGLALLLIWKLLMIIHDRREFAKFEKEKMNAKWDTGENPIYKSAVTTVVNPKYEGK
Chain of Integrin beta-1 (Homo sapiens) + Integrin alpha-4 (Homo sapiens) (P13612 whole entry, looked up): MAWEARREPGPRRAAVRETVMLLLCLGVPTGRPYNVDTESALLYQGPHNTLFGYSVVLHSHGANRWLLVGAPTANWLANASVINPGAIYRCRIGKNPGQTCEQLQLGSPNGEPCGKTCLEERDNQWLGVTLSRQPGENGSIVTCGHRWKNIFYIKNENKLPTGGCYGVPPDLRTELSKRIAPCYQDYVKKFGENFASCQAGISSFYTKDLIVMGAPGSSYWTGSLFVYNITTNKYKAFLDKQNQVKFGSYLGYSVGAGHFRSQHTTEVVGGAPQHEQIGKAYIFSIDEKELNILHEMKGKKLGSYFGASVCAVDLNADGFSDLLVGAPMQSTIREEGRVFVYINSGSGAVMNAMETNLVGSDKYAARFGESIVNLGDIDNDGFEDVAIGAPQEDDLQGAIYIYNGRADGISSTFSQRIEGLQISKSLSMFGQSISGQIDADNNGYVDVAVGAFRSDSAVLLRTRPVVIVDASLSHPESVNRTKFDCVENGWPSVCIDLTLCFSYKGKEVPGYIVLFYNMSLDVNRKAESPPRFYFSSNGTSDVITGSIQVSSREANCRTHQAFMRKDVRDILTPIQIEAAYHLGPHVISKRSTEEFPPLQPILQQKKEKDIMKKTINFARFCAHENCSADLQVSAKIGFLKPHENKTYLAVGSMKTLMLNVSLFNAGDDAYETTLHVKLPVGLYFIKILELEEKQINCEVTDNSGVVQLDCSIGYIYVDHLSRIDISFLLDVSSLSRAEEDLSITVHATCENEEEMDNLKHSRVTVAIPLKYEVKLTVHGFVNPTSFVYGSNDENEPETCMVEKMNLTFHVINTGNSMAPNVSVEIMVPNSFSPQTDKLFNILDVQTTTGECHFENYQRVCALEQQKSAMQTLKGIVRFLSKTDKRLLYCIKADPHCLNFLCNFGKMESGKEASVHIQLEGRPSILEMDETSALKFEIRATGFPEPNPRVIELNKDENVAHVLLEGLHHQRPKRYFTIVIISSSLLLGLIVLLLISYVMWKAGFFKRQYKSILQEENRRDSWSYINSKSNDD
Chain of ATP-binding cassette sub-family B member 6 (Homo sapiens) (Q9NP58 whole entry, looked up): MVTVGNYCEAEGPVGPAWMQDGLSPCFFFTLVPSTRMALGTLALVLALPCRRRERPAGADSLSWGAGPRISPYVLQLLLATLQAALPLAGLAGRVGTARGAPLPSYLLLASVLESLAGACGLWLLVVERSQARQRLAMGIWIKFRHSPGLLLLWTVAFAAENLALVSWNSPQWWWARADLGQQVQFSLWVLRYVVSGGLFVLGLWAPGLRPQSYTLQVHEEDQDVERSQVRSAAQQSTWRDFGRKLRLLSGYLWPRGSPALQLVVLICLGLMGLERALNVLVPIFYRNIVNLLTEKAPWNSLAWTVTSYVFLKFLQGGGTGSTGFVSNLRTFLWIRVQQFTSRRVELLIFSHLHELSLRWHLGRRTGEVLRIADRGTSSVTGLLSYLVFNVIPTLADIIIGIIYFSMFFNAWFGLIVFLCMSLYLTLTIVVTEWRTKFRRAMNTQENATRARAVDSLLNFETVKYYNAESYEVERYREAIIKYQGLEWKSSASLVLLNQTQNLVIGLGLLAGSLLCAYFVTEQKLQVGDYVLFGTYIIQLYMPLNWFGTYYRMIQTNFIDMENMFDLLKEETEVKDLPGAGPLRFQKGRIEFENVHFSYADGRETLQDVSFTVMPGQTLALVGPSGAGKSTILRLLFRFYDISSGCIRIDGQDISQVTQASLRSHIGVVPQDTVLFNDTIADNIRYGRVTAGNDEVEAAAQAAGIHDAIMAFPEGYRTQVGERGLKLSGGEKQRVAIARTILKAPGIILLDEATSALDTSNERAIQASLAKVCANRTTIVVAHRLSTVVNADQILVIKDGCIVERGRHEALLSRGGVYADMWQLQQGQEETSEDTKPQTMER

O=C(O)Cc1ccc(-c2ccccc2)cc1
inactive: GFP response, % of DMSO [1] 100% | inhibition [2] 2.3% | superoxide response (% of plate) [3] 118% | aptamer binding inhibition [4] 3% | response [5] 2.38% | inhibition [6] 22.4% | response [7] -1.1% | binding (% of control) [8] 99.5% | efflux inhibition (fraction of control) [9] -0.42 | inhibition [10] 8% | differentiation response [11] -24.8%

N#C/C(C(N)=O)=c1/ccc2c(c1)N1C3=C(CCCC3)CC3CCCCC31N=2 (centres undefined)
inactive: GFP response, % of DMSO [1] 100% | inhibition [2] -74.8% | superoxide response (% of plate) [3] 92.3% | aptamer binding inhibition [4] -5% | response [5] 5.12% | inhibition [6] 46.9% | response [7] -2.62% | binding (% of control) [8] 98.3% | efflux inhibition (fraction of control) [9] 0.37 | inhibition [10] -58% | differentiation response [11] -16.3%

NS(=O)(=O)c1cc2c(cc1C(F)(F)F)NC(Cc1ccccc1)NS2(=O)=O (centres undefined)
inactive: GFP response, % of DMSO [1] 101% | inhibition [2] 7.43% | superoxide response (% of plate) [3] 85% | aptamer binding inhibition [4] 7% | response [5] 1.02% | inhibition [6] 21.3% | response [7] -2.03% | binding (% of control) [8] 97.4% | efflux inhibition (fraction of control) [9] 0.05 | inhibition [10] 6% | differentiation response [11] -0.82%

CCOC(=O)C(Cc1cc(C(C)=O)ccc1OC(C)C)C(=O)OCC
inactive: GFP response, % of DMSO [1] 90.8% | inhibition [2] -1.3% | superoxide response (% of plate) [3] 91% | aptamer binding inhibition [4] 4% | response [5] -7.47% | inhibition [6] 47% | response [7] -8.56% | binding (% of control) [8] 99.8% | efflux inhibition (fraction of control) [9] -0.09 | inhibition [10] 10% | differentiation response [11] 4.09%

C[n+]1ccccc1/C=N/O
inactive: GFP response, % of DMSO [1] 98% | inhibition [2] 15.2% and -21.2% | superoxide response (% of plate) [3] 102% and 95% | aptamer binding inhibition [4] 2% and 0% | response [5] 5.73% and -2.86% | inhibition [6] -7.09% and 7.17% | response [7] -0.64% and -1.12% | binding (% of control) [8] 104% and 95.1% | efflux inhibition (fraction of control) [9] -0.2 and -0.47 | inhibition [10] 9% and 0% | differentiation response [11] 0.82% and 2.74%

CN1CCN2c3ccccc3Cc3ccccc3C2C1 (centres undefined)
inactive: GFP response, % of DMSO [1] 97.6% | inhibition [2] 8.4% | superoxide response (% of plate) [3] 99.6% | aptamer binding inhibition [4] 2% | response [5] 4.6% | inhibition [6] 36.1% | response [7] -3.99% | binding (% of control) [8] 95.6% | efflux inhibition (fraction of control) [9] -0.13 | inhibition [10] 3% | differentiation response [11] -0.82%

O=c1[nH]cc(F)c(=O)[nH]1
inactive: GFP response, % of DMSO [1] 90% | inhibition [2] -45% | superoxide response (% of plate) [3] 100% | aptamer binding inhibition [4] -3% | response [5] -17.5% | inhibition [6] -8.2% | response [7] 1.44% | binding (% of control) [8] 104% | efflux inhibition (fraction of control) [9] -0.06 | inhibition [10] 9% | differentiation response [11] -5.73%

c1cnc2c(c1)ccc1cccnc12
inactive: GFP response, % of DMSO [1] 102% | inhibition [2] 19.3% | superoxide response (% of plate) [3] 77.1% | aptamer binding inhibition [4] 8% | response [5] -45.4% | inhibition [6] 10.3% | response [7] 9.34% | binding (% of control) [8] 105% | efflux inhibition (fraction of control) [9] -0.13 | inhibition [10] 4% | differentiation response [11] -0.06%

C[C@]12CC[C@H]3[C@@H](CCC4=CC(=O)CC[C@@]43C)[C@@H]1CC[C@@H]2C(=O)CO
inactive: GFP response, % of DMSO [1] 92.6% | inhibition [2] -13.9% | superoxide response (% of plate) [3] 104% | aptamer binding inhibition [4] -4% | response [5] -2.3% | inhibition [6] 11.7% | response [7] -4.52% | binding (% of control) [8] 111% | efflux inhibition (fraction of control) [9] -0.02 | inhibition [10] 7% | differentiation response [11] 14.7%
